Source: PubChem BioAssay AID2314 (National Center for Advancing Translational Sciences (NCATS), 2010)
The campaign covered roughly 300,000 compounds. About 37,000 (12%) were called active. Cut-off read from the data, not from the text of the source: active = max response mostly above about 13% (no sharp cut-off); inactive = mostly below about 14%. Many of the other results were omitted from the sample, so actives are more common in it than they were.

assay: Cycloheximide Counterscreen for Small Molecule Inhibitors of Shiga Toxin; conditions: cell reporter, cycloheximide protein synthesis inhibition counterscreen; hits give high values; note: read at 38.3 µM for the half of the compounds with a filed dose; 0% is about no effect

Compound	max response
C[C@H](NC(=O)C1CCN(S(=O)(=O)c2ccccc2)CC1)C(=O)NCc1ccccc1	-2.6% (inactive)
O=Cc1ccc(OCc2cn3ccccc3n2)cc1	31.8% (active)
Cc1ccccc1NC(=S)NC(=O)Cc1ccc(Cl)cc1	-2.71% (inactive)
O=C(CSc1ccc(-c2ccccn2)nn1)Nc1ccccc1	20% (active)
CCCOc1ccc(Cc2c(Cl)nc(SC)nc2NC)cc1	-0.737% (inactive)
O=C(Cn1nnc(-c2ccccc2)n1)NCc1ccccc1	-2.67% (inactive)
CN(C)C(=O)c1ccc2c(c1)C1C3CCC(C3)C1C(c1ccccc1)N2 (stereo unspecified)	-4.56% (inactive)
O=C(c1ccc(F)cc1)n1c(=S)nc2ccccn21	53.4% (active)
COc1ccc(NC(=O)c2cc(-c3ccc(C)cc3)on2)cc1	2.42% (inactive)
CC(C)(C)C1CCC(C(=O)NCC(c2cccs2)N2CCOCC2)CC1 (stereo unspecified)	1.44% (inactive)
CC1=C(C(N)=O)C(c2ccc(F)cc2)n2nc(CCCO)nc2N1 (stereo unspecified)	5.22% (inactive)
C/C(=N\Nc1nc2ccccc2[nH]1)c1cccs1	36.7% (active)
CC(C)CCN(C(=O)c1csnn1)C(C(=O)NC1CCCC1)c1ccccc1 (stereo unspecified)	-2.45% (inactive)
CC(=O)c1ccc(NC(=S)NC(=O)CC(C)C)cc1	9.98% (inactive)
O=C1CCCC(O)=C1N=Nc1ccc2ncsc2c1	49.2% (active)
Cc1ccsc1C(=O)N[C@@H](C)c1nnc2ccccn12	-2.38% (inactive)
O=C1C(C=NCC2CCCO2)=C(O)c2ccccc21 (stereo unspecified)	32.1% (active)
Cc1cc(/C=C(/C#N)C(=O)Nc2ccc(Cl)cc2)c(C)n1-c1cccnc1	1.53% (inactive)
COc1ccc(N2C(=O)c3ccccc3NC2c2ccc(OC)c(CN3CCOCC3)c2)cc1 (stereo unspecified)	28.2% (active)
Cc1ccc(N(C(=O)c2snc(C(N)=O)c2N)C(C(=O)NCC2CCCO2)c2c[nH]c3ccccc23)cc1 (stereo unspecified)	-1.6% (inactive)
CCC(=O)Nc1ccc(C(=O)N2CCN(C(=O)c3ccco3)CC2)cc1	-1.69% (inactive)

Compound	max response
CSc1ccc(CNC(=O)c2ccc(NC(=O)C3=CSCCO3)cc2)cc1	3.98% (inactive)
CCn1cc(C(=O)Nc2cc(C)ccc2C)c(=O)c2ccc(C)nc21	7.8% (inactive)
CCOC(=O)c1cn(Cc2cccc(C)c2)nn1	-0.759% (inactive)
O=C(CCC1CCCN(C(=O)c2ccc(F)c(F)c2)C1)N1CCN(c2ccccn2)CC1 (stereo unspecified)	-2.81% (inactive)
CCCn1c(C)cc(/C=C(\C#N)C(=O)OCC(=O)Nc2cc(OC)c(OC)c(OC)c2)c1C	31.9% (active)
CC(C)S(=O)(=O)c1csc(NC(=O)Nc2ccc(Cl)cc2)c1Cl	17.4% (active)
COC(=O)c1c(C)oc(C)c1S(=O)(=O)Nc1ccc(C(C)C)cc1	-1.83% (inactive)
CCOC(=O)/C(=N\Nc1cc(Cl)ccc1Cl)N1CCN(C)CC1	-1.84% (inactive)
CCC/C(=N\O)c1c[nH]c2ccccc12	13.5% (inactive)
O=C(Nc1ccc(Cl)cn1)c1ccc2c(c1)OCCO2	37.5% (active)
N#Cc1ccccc1NC(=O)c1cccc(COc2ccc(Cl)cc2Cl)c1	116% (active)
COc1ccc(CCNC(=O)CCCCCNC(=O)N2CCn3c2nc2ccccc23)cc1OC	-1.5% (inactive)
COCCCN1C(=O)c2ccc(C(=O)Nc3ccc(OC)cc3OC)cc2C1=O	0.803% (inactive)
O=C(CSc1nc2ccccc2o1)N1CCN(c2ccccc2)CC1	-3.14% (inactive)
Cc1cc(C)c(C#N)c(SCc2ccccc2C(=O)O)n1	-3.7% (inactive)
CCOC(=O)c1c(NC(=O)CSc2nccc(=O)[nH]2)sc(C)c1C	-2.23% (inactive)
Cc1cc(C)cc(NC(=O)NC2CCCCCCC2)c1	17.4% (active)
CCCCNC(=O)CSc1nc2ccc(NC(=O)CSc3nnc(N)s3)cc2s1	2.41% (inactive)
Cc1c(C)c2c(OCC(=O)N[C@@H](C(=O)O)c3ccccc3)cc3c(c2oc1=O)CCC(C)(C)O3	0.453% (inactive)
CC(C)Cc1nc(Nc2ccc(S(=O)(=O)N3CCCC3)cc2)c2nnn(Cc3ccccc3)c2n1	-1.7% (inactive)
CCC(=O)Nc1cccc(NC(=O)CSc2nnc(-c3ccc(NS(C)(=O)=O)cc3)n2C)c1	-1.2% (inactive)

Compound	max response
O=S(O)S(=O)(=O)O	-2.81% (inactive)
Cc1ccc(S(=O)(=O)NC(=O)c2cccc(C)c2)cc1	13.6% (inactive)
O=C(NNS(=O)(=O)c1ccc(F)cc1)C1CCCCC1	-1.22% (inactive)
COC(=O)c1nc(NC(=O)c2ccc(C(C)(C)C)cc2)n[nH]1	4.76% (inactive)
CC(C)C(NS(=O)(=O)c1cccs1)C(=O)Nc1nc(C(C)(C)C)cs1 (stereo unspecified)	-2.46% (inactive)
O=C(/C=C/NNC(=O)c1cccc(Br)c1)c1ccccc1	22.3% (inactive)
COc1cccc(CN(C)C(=O)CC23CC4CC(CC(C4)C2)C3)c1OC	-3.61% (inactive)
CC(=O)NC(CC(=O)Nc1cccc(S(=O)(=O)N2CCCC2)c1)c1ccccc1 (stereo unspecified)	-2.18% (inactive)
Cc1nn(-c2ccccc2)c(C)c1C(=O)OCC(=O)NC(=O)NC1CCCCC1	2.3% (inactive)
Cc1cc(C(=O)CSc2nc(N)cc(=O)[nH]2)c(C)n1Cc1ccco1	-1.02% (inactive)
NNC(=O)c1nnn(-c2nonc2N)c1CN1CCCC1	-0.43% (inactive)
CCc1cc2c(=O)n(-c3ccccc3)c(SCC(=O)O)nc2s1	-0.568% (inactive)
Cn1c(CNC(=O)c2ccco2)nnc1SCC(=O)N1CCN(c2ccccc2)CC1	-0.554% (inactive)
COC(=O)c1nn(-c2cccc(Cl)c2)ccc1=O	4.96% (inactive)
O=C(Nc1cccc(CCc2ccccn2)c1)c1ccc(Cl)cc1	11% (inactive)
COc1ccc(CNc2nc3c(c(=O)[nH]c(=O)n3C)n2Cc2ccccc2)cc1	1.15% (inactive)
CN(CC(=O)Nc1ccc(F)cc1)C(=O)c1ccc(-c2ccc(Cl)cc2)o1	10.2% (inactive)
CCCN(CCC)c1ccc(C(O)c2nnc(-c3ccccc3)o2)cc1 (stereo unspecified)	26.9% (inactive)
CCCCCn1c(=O)c(C(=O)NCc2ccccn2)c(O)c2ccccc21	-1.8% (inactive)
